What all share (experiment): NCI-60 one-dose screen, 48 h (100 = growth as untreated, 0 = no growth, -100 = all killed)
In one assay the test system is HCT-15 colon. The settings on record: 10 µM.
Another assay deals with HT29 colon. The settings on record: 10 µM.
The test system of another assay is SNB-19 CNS. The settings on record: 10 µM.
For another assay, the system named is U251 CNS. To be noted: 10 µM.
A further assay relates to PC-3 prostate. The settings on record: 10 µM.
The subject of a further assay is SK-MEL-5 melanoma. The settings on record: 10 µM.
Another assay relates to UACC-62 melanoma. The settings on record: 10 µM unless noted.
A further assay concerns LOX IMVI melanoma. The settings on record: 10 µM.
For the next assay, the system named is SK-MEL-28 melanoma. The settings on record: 10 µM.
The subject of the next assay is SK-MEL-2 melanoma. The settings on record: 10 µM.
The test system of the next assay is EKVX NSCLC. To be noted: 10 µM.
The test system of the next assay is SN12C renal. The settings on record: 10 µM.
Another assay has as its system UO-31 renal. The settings on record: 10 µM.
For another assay, the system named is TK-10 renal. The settings on record: 10 µM unless noted.
The next assay relates to ACHN renal. The settings on record: 10 µM.
For the next assay, the system named is CAKI-1 renal. The settings on record: 10 µM.
The test system of another assay is A498 renal. The settings on record: 10 µM.
For the next assay, the system named is CCRF-CEM leukemia. The settings on record: 10 µM.
Another assay concerns MOLT-4 leukemia. To be noted: 10 µM.
Another assay relates to SNB-75 CNS. The settings on record: 10 µM.

This is part of a sample that, as a whole, favours compounds with a hit. Of some 83,000 tested, about 20% had one in any assay.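 Interpretation: 100, growth as untreated; towards 0, rising growth inhibition; 0, no net growth; 0 to -100, cell death. Compounds scoring below 10 were considered active.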 Unmarked numbers belong to inactive results. The source made the active and inactive calls.

Take `O=S(=O)(O)c1ccc(Cl)c(Cl)c1`: the growth was 107% with HCT-15 colon; 109% with HT29 colon; 101% in the assay with SNB-19 CNS; 105% in the assay with U251 CNS; 94.1% with PC-3 prostate; 107% in the assay on SK-MEL-5 melanoma. The growth in the assay on UACC-62 melanoma is 99%; in the assay with LOX IMVI melanoma, 91.8%; in the assay with SK-MEL-28 melanoma, 112%; in the assay with SK-MEL-2 melanoma, 103%; in the assay on EKVX NSCLC, 91.4%; in the assay on SN12C renal it was 97.9%. In addition, the growth with UO-31 renal is 79.4%; with TK-10 renal, 100%; in the assay on ACHN renal, 97.3%; in the assay on CAKI-1 renal, 84.8%; in the assay on A498 renal, 99.4%; with CCRF-CEM leukemia, 103%. Moreover, the growth in the assay with MOLT-4 leukemia is 109%.

As for `CC(=O)Nc1cccc(NC(C)=O)n1`, the growth is 103% in the assay with HCT-15 colon; 110% in the assay on HT29 colon; 106% in the assay on SNB-75 CNS; 102% with U251 CNS; 105% in the assay with SK-MEL-5 melanoma; 97.5% with UACC-62 melanoma. For the same compound, the growth with LOX IMVI melanoma is 103%; in the assay on SK-MEL-28 melanoma it was 108%; in the assay on EKVX NSCLC it was 104%; with SN12C renal it was 99.7%; with UO-31 renal, 99.4%; in the assay with TK-10 renal, 111%. The growth is 105% in the assay with ACHN renal; 126% in the assay on CAKI-1 renal; 100% in the assay on A498 renal; 90.3% with CCRF-CEM leukemia; 111% in the assay with MOLT-4 leukemia.

Consider `O/N=C/c1ccc(O)cc1O`, for which the growth was 89.9% in the assay on HCT-15 colon; 102% in the assay with HT29 colon; 96.6% in the assay on SNB-19 CNS; 90.6% in the assay on U251 CNS; 86.4% in the assay with PC-3 prostate; 104% in the assay with SK-MEL-5 melanoma. The growth in the assay on UACC-62 melanoma is 96.5%; in the assay with LOX IMVI melanoma, 105%; in the assay on SK-MEL-28 melanoma, 107%; with SK-MEL-2 melanoma it was 92.9%; with EKVX NSCLC it was 102%; in the assay with SN12C renal it was 98%. The growth with UO-31 renal is 99%; in the assay on TK-10 renal, 102%; in the assay with ACHN renal, 95.9%; with CAKI-1 renal, 101%; in the assay on A498 renal, 85.9%; with CCRF-CEM leukemia it was 86.5%. In addition, the growth in the assay with MOLT-4 leukemia was 102%.

Turning to `CCCCC/C=N/Nc1nc(C)cc(=O)[nH]1`, the growth in the assay on HCT-15 colon was 116%; in the assay with HT29 colon, 105%; with SNB-19 CNS, 108%; in the assay on U251 CNS, 96.6%; with PC-3 prostate it was 88.7%; with SK-MEL-5 melanoma, 104%. In addition, the growth in the assay with UACC-62 melanoma was 102%; in the assay with LOX IMVI melanoma, 94.3%; in the assay on SK-MEL-28 melanoma it was 102%; in the assay on SK-MEL-2 melanoma, 121%; in the assay with EKVX NSCLC it was 91.4%; with SN12C renal, 97.4%. Further, the growth in the assay with UO-31 renal is 92.1%; in the assay on TK-10 renal it was 108%; in the assay on ACHN renal, 102%; with CAKI-1 renal it was 88.3%; in the assay on A498 renal, 96.2%; in the assay on CCRF-CEM leukemia, 105%. Further, the growth with MOLT-4 leukemia is 95.3%.

In the case of `CCOC(=O)CCCC(=O)OCC`, the growth in the assay with HCT-15 colon was 104%; in the assay on HT29 colon it was 110%; with SNB-19 CNS it was 106%; in the assay with U251 CNS, 99.9%; with PC-3 prostate, 100%; in the assay on SK-MEL-5 melanoma, 106%. Moreover, the growth with UACC-62 melanoma is 102%; with LOX IMVI melanoma, 98.9%; with SK-MEL-28 melanoma, 109%; with SK-MEL-2 melanoma it was 111%; with EKVX NSCLC it was 108%; in the assay on SN12C renal, 114%. In addition, the growth in the assay with UO-31 renal is 89.7%; in the assay with TK-10 renal, 101%; in the assay on ACHN renal, 105%; with CAKI-1 renal, 95.2%; in the assay with A498 renal it was 92.1%; in the assay on CCRF-CEM leukemia it was 110%. Further, in the assay with MOLT-4 leukemia, the growth was 101%.

As to `Oc1ccc(N=Nc2ccc(Br)cc2)c(O)c1`, the growth in the assay with HCT-15 colon was 21.2%; in the assay with HT29 colon it was 93.5%; with SNB-19 CNS, 38.5%; in the assay on U251 CNS, 16.8%; with PC-3 prostate it was 17%; in the assay with SK-MEL-5 melanoma, 11.1%. The growth in the assay with UACC-62 melanoma was 39.4%; in the assay with LOX IMVI melanoma, 51.9%; in the assay with SK-MEL-28 melanoma it was 51.2%; in the assay with SK-MEL-2 melanoma it was -5.42% (active); with EKVX NSCLC it was 47.4%; in the assay with SN12C renal, 54.1%. Also, the growth is 30.3% in the assay on UO-31 renal; 39.2% with TK-10 renal; 49.8% in the assay with ACHN renal; 3.01% (active) in the assay with CAKI-1 renal; 23.5% in the assay on A498 renal; -20% (active) in the assay with CCRF-CEM leukemia. In addition, the growth in the assay with MOLT-4 leukemia is 21.2%.

As for `CCOc1ccc(/C=N/N=C(N)N)cc1OCC`, the growth was 97.6% in the assay with HCT-15 colon; 89.5% in the assay on HT29 colon; 97.6% in the assay with SNB-19 CNS; 103% in the assay on U251 CNS; 94.1% in the assay with PC-3 prostate; 98.5% in the assay with SK-MEL-5 melanoma. The growth is 93.1% in the assay on UACC-62 melanoma; 101% in the assay on LOX IMVI melanoma; 92.4% in the assay on SK-MEL-28 melanoma; 113% in the assay on SK-MEL-2 melanoma; 91.8% with EKVX NSCLC; 108% in the assay on SN12C renal. Further, the growth is 74.7% in the assay on UO-31 renal; 106% in the assay on TK-10 renal; 97.4% in the assay on ACHN renal; 95.7% in the assay with CAKI-1 renal; 101% in the assay with A498 renal; 95.4% in the assay with CCRF-CEM leukemia. In addition, the growth with MOLT-4 leukemia was 87.6%.

Take `CCC(O)CC(CC)CO` (centres undefined): the growth is 104% in the assay with HCT-15 colon; 113% in the assay with HT29 colon; 114% with SNB-19 CNS; 111% with U251 CNS; 101% in the assay on PC-3 prostate; 106% in the assay with SK-MEL-5 melanoma. Moreover, the growth with UACC-62 melanoma was 112%; in the assay on LOX IMVI melanoma, 103%; in the assay on SK-MEL-28 melanoma it was 101%; with SK-MEL-2 melanoma it was 134%; in the assay on EKVX NSCLC, 93.7%; in the assay on SN12C renal it was 111%. Moreover, the growth with UO-31 renal is 94.6%; in the assay with TK-10 renal it was 111%; with ACHN renal, 105%; in the assay on CAKI-1 renal, 96.6%; in the assay on A498 renal, 99.2%; with CCRF-CEM leukemia, 96.2%. Besides, the growth in the assay on MOLT-4 leukemia is 102%.

With `[O-][N+](=Nc1cccc(Cl)c1)c1cccc(Cl)c1`, the growth in the assay on HCT-15 colon was 78.1%; in the assay on HT29 colon, 106%; in the assay with SNB-19 CNS it was 100%; in the assay on U251 CNS it was 84.1%; in the assay with PC-3 prostate it was 96.4%; in the assay with SK-MEL-5 melanoma, 95.9%. Moreover, the growth is 87.5% in the assay on UACC-62 melanoma; 97.4% with LOX IMVI melanoma; 113% in the assay with SK-MEL-28 melanoma; 112% with SK-MEL-2 melanoma; 88.8% in the assay with EKVX NSCLC; 93% in the assay with SN12C renal. Further, the growth in the assay with UO-31 renal was 72.8%; in the assay on TK-10 renal, 108%; in the assay with ACHN renal, 94.3%; in the assay on CAKI-1 renal it was 96.4%; in the assay on A498 renal, 103%; in the assay with CCRF-CEM leukemia it was 111%. Moreover, the growth with MOLT-4 leukemia is 125%.

The record behind these values is PubChem BioAssay (NCI).
